Data from PubChem BioAssay.
“And” between values parts separate entries of the source, which are not always exact repeats. Equal entries are not always repeated. The source made the active and inactive calls.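 How the source made its calls, unless noted: active means thallium flux through the channel raised or lowered by more than 3 SD from vehicle-only wells, actives on both sides; inactive means the rest.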

Columns and labels:
[1] = polyglutamine-triggered caspase-3 activation inhibitors, cell-based (AID 1583); conditions: polyglutamine-induced caspase-3 activation, cell assay; stronger effect = higher value;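 tested at 10 µM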
[2] = suppressors of polyQ aggregation in yeast, 75Q-TubU reporter (AID 1593); conditions: Yeast 75Q polyglutamine aggregation reporter
[3] = inhibitors of mitochondrial cytochrome c release, biochemical, purified mitochondria (AID 1603); conditions: stronger effect = lower value;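 further: mouse liver mitochondria challenged with calcium chloride; signal normalized to the plate average as 100%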
[4] = inhibitors of polyQ protein aggregation (AID 1604); conditions: polyglutamine-induced protein aggregation inhibition assay; stronger effect = higher value; tested at 2.5 µM
[5] = enhancers of glutamate uptake in motor neurons, MN-1 cell line (AID 1612); conditions: MN-1 motor neuron cells, stronger effect = higher value;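 further: tested at 1 µM final; 0% = mean of DMSO vehicle wells on each plate; positive means more glutamate uptake than control and negative means less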
[6] = Cy5 fluorescence interference with SSB-bound oligo, artefact control for HCV NS3 helicase inhibitor project, biochemical, NIH Clinical Collection, E. coli SSB (AID 743268; call rule not given here)
[7] = system: Hepatitis C virus NS3 helicase; test: HCV NS3 helicase inhibitors, primary screen, biochemical, fluorescence polarization, NIH Clinical Collection (AID 743270; call rule not given here); conditions: NS3 helicase binding to Cy5-dT15 DNA, stronger effect = higher value, concentration not given here
[8] = molecular target: Single-stranded DNA-binding protein (Escherichia coli (strain K12)) (UniProt P0AGE0); test: E. coli SSB displacement from DNA, counter-screen for HCV NS3 helicase inhibitor project, biochemical, fluorescence polarization, NIH Clinical Collection (AID 743271; in the data active means inhibition above about 28%); conditions: stronger effect = higher value, concentration not given here
[9] = fluorescence interference in NS3h assay format, artefact control for HCV NS3 helicase inhibitor project, biochemical, NIH Clinical Collection (AID 743272; call rule not given here;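 further: HCV NS3 helicase with a Cy5 labelled single stranded DNA probe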); conditions: fluorescence interference counterscreen, stronger effect = lower value
[10] = viability rescue of complex I mutant cybrids, primary screen, cell-based, galactose medium, ATP luminescence (AID 1645843;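 active means z-score of at least 1.8 in each of two replicates, scored against plate mean and spread of sample wells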;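 further: positive z means more ATP and so rescue of galactose-driven cybrid death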); conditions: complex I mutant cybrid cells, 72 h, stronger effect = higher value
[11] = system: F380Y/beta4; test: modulators of BK channel variants, profiling panel, selectivity assay, cell-based, U2OS BacMam, thallium flux, beta subunits (AID 1259406); conditions: at 30 µM;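 further: initial slope of Thallos dye fluorescence rise after thallium is added; log ratio against the mean of 0.3% DMSO vehicle wells on the same plate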
[12] = molecular target: Calcium-activated potassium channel subunit alpha-1 (Homo sapiens) + Leucine-rich repeat-containing protein 26 (Homo sapiens) (UniProt Q12791+Q2I0M4); test: as above; conditions: F380Y/Slo1WT/gamma1, at 30 µM
Chain of Calcium-activated potassium channel subunit alpha-1 (Homo sapiens) + Leucine-rich repeat-containing protein 26 (Homo sapiens) (Q2I0M4 whole entry, looked up, one chain of several): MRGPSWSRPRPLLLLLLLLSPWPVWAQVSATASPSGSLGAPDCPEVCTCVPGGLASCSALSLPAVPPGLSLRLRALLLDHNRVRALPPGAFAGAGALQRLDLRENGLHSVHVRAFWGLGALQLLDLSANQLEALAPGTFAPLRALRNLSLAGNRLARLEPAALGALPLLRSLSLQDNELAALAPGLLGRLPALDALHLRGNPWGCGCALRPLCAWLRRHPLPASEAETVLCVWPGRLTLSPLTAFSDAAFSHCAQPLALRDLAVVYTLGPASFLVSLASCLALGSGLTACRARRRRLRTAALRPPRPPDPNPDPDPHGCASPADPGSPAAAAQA

[13] = system: R275C; test: as above; conditions: at 30 µM
[14] = system: R275C/beta1; test: as above; conditions: at 30 µM
[15] = system: R275C/beta2Delta; test: as above; conditions: at 30 µM
[16] = system: R275C/beta4; test: as above; conditions: at 30 µM
[17] = system: R275C/Slo1WT/beta2; test: as above; conditions: at 30 µM

NS(=O)(=O)c1cc2c(cc1Cl)NC=NS2(=O)=O
80.6%: inhibition of aggregation [4]
1.24: score [2]
-50.5%: inhibition [1]
inactive: fluorescence ratio [6] 0.95 | inhibition [7] -5% | inhibition [8] -1.24% | fluorescence ratio [9] 0.94 | z-score [10] 0.185 and 0.555 | log fold change Tl+ flux [11] -2.4e-05 | log fold change Tl+ flux [12] 0.00339 | log fold change Tl+ flux [13] 0.0234 | log fold change Tl+ flux [14] 0.0235 | log fold change Tl+ flux [15] 0.0235 | log fold change Tl+ flux [16] 0.0288 | log fold change Tl+ flux [17] 0.0443
0.96: cytochrome c release ratio [3]
4.54%: glutamate uptake change [5]

Cc1cn([C@H]2C[C@H](N=[N+]=[N-])[C@@H](CO)O2)c(=O)[nH]c1=O
1.46: score [2]
inactive: fluorescence ratio [6] 1.05 | inhibition [7] -3.18% | inhibition [8] -2.76% | fluorescence ratio [9] 1.04 | z-score [10] 0.4 and 0.685 | log fold change Tl+ flux [11] 0.0148 | log fold change Tl+ flux [12] 0.0181 | log fold change Tl+ flux [13] -0.0157 | log fold change Tl+ flux [14] -0.0324 | log fold change Tl+ flux [15] 0.0219 | log fold change Tl+ flux [16] 0.00485 | log fold change Tl+ flux [17] 0.022
-23.5%: glutamate uptake change [5]
1.1: cytochrome c release ratio [3]
48.1%: inhibition of aggregation [4]
-8.49%: inhibition [1]

COC(=O)Nc1nc2ccc(C(=O)c3ccccc3)cc2[nH]1
0.9: cytochrome c release ratio [3]
83.3%: inhibition of aggregation [4]
-5.42%: inhibition [1]
0.63: score [2]
-29.4%: glutamate uptake change [5]
inactive: fluorescence ratio [6] 1.04 | inhibition [7] -15.9% | inhibition [8] -8.87% | fluorescence ratio [9] 0.98 | z-score [10] 0.145 and 0.665 and -1.08 | log fold change Tl+ flux [11] -0.0277 | log fold change Tl+ flux [12] 0.00509 | log fold change Tl+ flux [13] -0.00107 | log fold change Tl+ flux [14] 0.00663 | log fold change Tl+ flux [15] -0.00163 | log fold change Tl+ flux [16] -0.0663 | log fold change Tl+ flux [17] 0.008

NC(=O)N1c2ccccc2CC(=O)c2ccccc21
inactive: fluorescence ratio [6] 0.99 | inhibition [7] -5.15% | inhibition [8] -2.41% | fluorescence ratio [9] 0.97 | z-score [10] -1.62 and -0.18 | log fold change Tl+ flux [11] -0.0339 | log fold change Tl+ flux [12] 0.0743 | log fold change Tl+ flux [13] -0.0757 | log fold change Tl+ flux [16] -0.00127 | log fold change Tl+ flux [17] 0.048
active: log fold change Tl+ flux [14] 0.0898 | log fold change Tl+ flux [15] 0.1

CCc1nc(N)nc(N)c1-c1ccc(Cl)cc1
1.35: score [2]
14.1%: glutamate uptake change [5]
inactive: fluorescence ratio [6] 0.95 | inhibition [7] -1.36% | inhibition [8] 1.81% | fluorescence ratio [9] 0.94 | z-score [10] 0.72 | log fold change Tl+ flux [11] -0.0112 | log fold change Tl+ flux [12] -0.0172 | log fold change Tl+ flux [13] -0.00785 | log fold change Tl+ flux [14] -0.00379 | log fold change Tl+ flux [15] 0.00565 | log fold change Tl+ flux [16] -0.00455 | log fold change Tl+ flux [17] -0.0705
-13.9%: inhibition [1]
1.05: cytochrome c release ratio [3]
85.8%: inhibition of aggregation [4]
